# Screening data deposited in PubChem by National Center for Advancing Translational Sciences (NCATS).
# ELG1 repair inh: inhibitors of ELG1-dependent DNA repair in HEK293T cells; 330,000 compounds, 2.3% hits; AID 504467; HEK293T ELG1-luciferase reporter, luminescence, 16 h; DNA damage induced by 5-fluorouridine; Potency, µM (top dose mostly 46.1 µM), usual class: inhibitors; also: nearly all actives have a fitted effect of over 55% in size
#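 Step one: seed 2,000 cells per well. Step two: pin-transfer compound or DMSO alongside 5-fluorouridine. Step three: incubate 16 hr, 37 °C, 5% CO2. Step four: add ONE-Glo, wait 30 min, read luminescence.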
# PGK inhibitor: inhibitors of T. brucei phosphoglycerate kinase; 380,000 compounds, 0.043% hits; Potency, µM (top dose mostly 57.5 µM), most hits filed as inhibitors; AID 602233; PGK/GAPDH coupled, Kinase-Glo luminescence, 60 min; P07378; also: nearly all actives have a fitted effect of over 60% in size
#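 Luminescent ATP detection (Kinase-Glo Plus) follows a 60-minute room-temperature incubation, with wells lacking PGK as controls. Buffer: 100 mM TEA (pH 7.6), 5 mM MgCl2, 0.01% Tween-20. Coupling enzyme GAPDH (100 nM final) supplies unstable 1,3-BPG in-well.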
# Rango release inh: prevents RanGTP from dissociating the Rango-importin beta complex; 340,000 compounds, 0.071% hits; O95149+P62826; Biochemical FRET Rango-importin beta, RanGTP-induced dissociation; Potency, µM (doses to about 46.1 µM); calls by dose curve; also: nearly all actives have a fitted effect of over 45% in size
#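 Rango FRET biosensor (snurportin-1 IBB flanked by N-terminal EYFP and C-terminal CFP10) at 0.1 uM, with 0.25 uM importin beta in PBS, 1mM DTT, 0.02% Tween-20, 0.1% BSA. 0.6 uM Ran, 2mM GTP and 0.2 uM RCC1 were then added for 45 min at room temperature. Inhibition read as loss of FRET rise.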
# Rango complex inh: inhibitors of Rango-importin beta complex formation; Rango CFP/YFP FRET sensor + importin beta, 45 min; Potency, µM (top dose mostly 92.2 µM); Q14974; 340,000 compounds, 0.031% hits; calls by dose curve; also: nearly all actives have a fitted effect of over 15% in size
# Target sequence (Q14974 whole entry, looked up): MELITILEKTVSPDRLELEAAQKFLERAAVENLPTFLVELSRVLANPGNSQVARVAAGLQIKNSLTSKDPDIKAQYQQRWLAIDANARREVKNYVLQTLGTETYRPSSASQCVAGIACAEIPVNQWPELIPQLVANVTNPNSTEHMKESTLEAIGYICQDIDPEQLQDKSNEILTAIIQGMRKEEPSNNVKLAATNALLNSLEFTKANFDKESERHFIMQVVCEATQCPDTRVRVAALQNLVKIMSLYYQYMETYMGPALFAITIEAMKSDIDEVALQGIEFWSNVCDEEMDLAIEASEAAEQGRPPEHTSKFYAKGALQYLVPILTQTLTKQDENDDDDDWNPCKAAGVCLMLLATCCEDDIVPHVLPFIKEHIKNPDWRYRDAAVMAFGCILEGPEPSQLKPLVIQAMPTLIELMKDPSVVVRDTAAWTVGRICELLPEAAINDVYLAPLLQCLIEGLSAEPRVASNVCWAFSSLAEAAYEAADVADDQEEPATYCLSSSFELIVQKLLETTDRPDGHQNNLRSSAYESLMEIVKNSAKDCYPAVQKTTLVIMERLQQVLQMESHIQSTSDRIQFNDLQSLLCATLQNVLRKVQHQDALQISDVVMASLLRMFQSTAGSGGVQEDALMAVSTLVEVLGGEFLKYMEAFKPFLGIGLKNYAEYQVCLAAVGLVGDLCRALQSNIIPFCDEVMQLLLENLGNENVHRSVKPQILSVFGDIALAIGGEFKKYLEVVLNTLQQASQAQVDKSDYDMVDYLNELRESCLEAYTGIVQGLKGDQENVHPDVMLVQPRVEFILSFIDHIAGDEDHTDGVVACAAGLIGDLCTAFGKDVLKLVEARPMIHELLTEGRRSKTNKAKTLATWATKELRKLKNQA
#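 FRET biosensor Rango (snurportin 1 IBB between N-terminal EYFP and C-terminal Cerulean), 50 nM in PBS/1 mM DTT/0.02% Tween-20/0.1% BSA, preincubated 5 min RT with compound; 0.125 microM importin beta added, 45 min RT, CFP/YFP FRET ratio read.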
# Tb PFK block: blocks T. brucei phosphofructokinase | T. brucei PFK, ADP-Glo luminescence | Potency, µM (doses to about 57.5 µM), hits mostly inhibitors | 330,000 compounds, 0.17% hits | AID 485367; also: nearly all actives have a fitted effect of over 60% in size
#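 ADP-Glo luminescence quantified ADP after 45 min at room temperature, with 1.25 nM T. brucei PFK, 0.1 mM ATP and 0.5 mM fructose-6-phosphate in pH 8.0 TEA buffer. qHTS titrations up to 57 µM; curves classified by quality.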
# PKM2 act: PKM2 (human) enzyme activation; purified PKM2, Kinase-Glo ATP luminescence, activation; response scale: 0% is enzyme alone, no compound; 260,000 compounds, 0.34% hits; Potency, µM (top dose mostly 57.5 µM), most hits filed as activators; AID 1631; also: nearly all actives have a fitted effect of over 55% in size
#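 ATP formation by purified human PK-M2, quantified via coupled luciferase luminescence after 1 h at room temperature with 0.1 mM ADP and 0.5 mM PEP final.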
# A number is an active result; . = inactive; ? = inconclusive; / = not tested or not shown. Compounds with a hit are over-represented: about 2.4% of the library has one in this group of screens. Unless noted, calls follow the shape of the dose curve; as a rule, active = well fitted curve in the direction sought with a large enough effect; inconclusive = small, poorly fitted or top-dose-only effect, or another doubt; inactive = no such curve, though single readings can be large; an effect the other way counts as inactive or inconclusive.
SMILES,ELG1 repair inh,PGK inhibitor,Rango release inh,Rango complex inh,Tb PFK block,PKM2 act
COc1ccc(CNC(=O)Cn2nc(C)c3c(C)n(-c4ccc(C)cc4)nc3c2=O)cc1OC,21µM,.,.,.,.,/
Cc1ccc(CS(=O)(=O)c2ccc(C(=O)N3CCN(c4ccccn4)CC3)cc2[N+](=O)[O-])cc1,15µM,.,.,.,.,.
CCOc1ccc(NC(=S)NC(=O)/C=C/c2ccco2)cc1,?,.,.,.,.,.
O=C(OCc1ccc2c(c1)OCO2)c1ccc(S(=O)(=O)N2CCCC2)cc1,.,.,.,.,.,8.9µM
C=C(C)C(=O)Nc1cccc(C2=NOC3(C2)C[C@H](C(N)=O)N(C(=O)CC)C3)c1 (stereo partly drawn),.,5.6µM,.,.,?,.
CCN(CCNC(=O)C1CCN(Cc2nc(-c3ccc(Cl)cc3)oc2C)CC1)c1ccccc1,16µM,.,.,.,.,.
COCCCN(C(=O)c1cc(-c2ccco2)nc2ccccc12)c1c(N)n(Cc2ccccc2)c(=O)[nH]c1=O,?,.,.,?,?,/
CCOC(=O)c1[nH]c2ccc(F)cc2c1NC(=O)CN1CCN(C/C=C/c2ccccc2)CC1,?,.,.,.,.,.
CCOC(=O)c1cnc(SC)nc1Oc1cccc(NS(=O)(=O)c2ccc(Cl)cc2)c1,23.1µM,.,.,.,.,.
CC(=O)c1ccc(-n2cc(-c3ccc(C(C)(C)C)cc3)[n+]3c2SCCC3)cc1,7.3µM,.,.,.,.,.
CCOc1ccc(Nc2nc(Cc3nnc(SCC(=O)c4ccc(C)c(C)c4)o3)cs2)cc1,23µM,/,.,.,.,.
COc1cccc(NC(=O)CSc2ccc(-c3ccco3)nn2)c1,.,.,.,.,.,3.2µM
CC(=O)N(Cc1ccc(F)cc1)C1=C(NCc2ccccc2)C(=O)c2ccccc2C1=O,21µM,.,.,?,.,.
COc1cc(/C=C/C(=O)OCC(=O)Nc2ccc(C)cc2[N+](=O)[O-])ccc1O,?,.,.,.,.,17.8µM
CCOc1cc(-c2nccc3cc(OC)c(OC)cc23)cc(OCC)c1OCC,14.6µM,.,.,.,?,/
CC(=O)Nc1ccc(NC(=O)CSc2nc3ccccc3o2)cc1,?,.,.,.,.,.
Oc1ccccc1-c1cc(-c2ccc(F)cc2)n[nH]1,?,.,.,.,.,.
CCOC(=O)c1oc2ccccc2c1CN1CC(C)OC(C)C1 (stereo not drawn),.,.,.,.,.,/
CCCCCOC(=O)Nc1ccc(S(=O)(=O)Nn2cnnc2)cc1,.,/,.,.,.,4.5µM
CCn1ncc2c(OCc3ccc(C#N)cc3)cc(C)nc21,26µM,.,.,.,.,.
CCOC(=O)c1[nH]c2ccc(OC)cc2c1NC(=O)CN1CCSCC1,?,.,.,.,.,.
CCOC(=O)C1CCN(c2nc(C)cc(C)c2C#N)CC1,.,.,.,.,.,.
O=C(CSc1nncn2c1cc1occc12)Nc1ccccc1C(F)(F)F,/,.,/,/,/,/
CC1CCCC(NC(=O)CSC2CCCCC2)C1C (stereo not drawn),.,.,.,.,.,.
CCOc1ccc(S(=O)(=O)N2CCN(C(=S)NCc3ccco3)CC2)cc1,.,.,.,.,.,14µM
SMILES,ELG1 repair inh,PGK inhibitor,Rango release inh,Rango complex inh,Tb PFK block,PKM2 act
COc1ccc(C(=O)COC(=O)c2nc3nccc(C)n3n2)cc1F,.,.,.,?,.,/
Cc1ccccc1NC(=O)CSc1nnc(Cc2ccccc2)c(=O)n1N,.,.,.,.,.,/
Cc1cccc(-n2cc(CNCCc3nc(C)cc(C)n3)c(-c3cccc(F)c3)n2)c1,23.1µM,.,.,.,.,.
Cc1cc(C(=O)NCc2cc(F)cc3c2OCOC3)nn1C,.,.,.,.,.,.
O=C(CSc1n[nH]c(-c2cccs2)n1)NCc1ccc2c(c1)OCO2,.,.,.,.,.,.
COc1ccccc1N1CCN(CC(O)COc2ccc(S(=O)(=O)N3CCOCC3)cc2)CC1 (stereo not drawn),10.3µM,/,.,.,.,.
CCOc1ccc(-c2nnc3ccc(SCC(=O)Nc4nc5ccc(C)cc5s4)nn23)cc1,8.2µM,.,.,.,.,.
C=CCC[C@@H](Cc1ccc(F)cc1)C(=O)OC[C@@H](NC(=O)[C@H](CC=C)CC(=O)N(CCO)Cc1ccccc1)c1ccccc1,?,.,.,.,.,/
Cc1sc2nc(CN(Cc3cccs3)C(=O)NC3CCCCC3)[nH]c(=O)c2c1C,9.2µM,.,.,.,.,.
CCN(Cc1ccccc1)C(=O)C1CCN(S(=O)(=O)c2ccc3c(c2)CCCN3C(C)=O)CC1,/,.,/,/,/,/
CCOC(=O)Cn1c(=NC(=O)c2cc(-c3cccs3)nc3ccccc23)sc2cc(S(N)(=O)=O)ccc21,?,.,?,?,.,.
CO/N=C(/C(=O)N[C@@H]1C(=O)N2C(C(=O)O)=CCS[C@H]12)c1cnc(N)s1,.,/,/,/,.,.
Cc1ccc(C)c(S(=O)(=O)c2nnn3c2nc(Nc2ccc(C)c(C)c2)c2ccccc23)c1,/,.,/,/,/,/
C=CCC[C@@H](Cc1ccc(F)cc1)C(=O)OC[C@H](C)NC(=O)[C@H](CC=C)CC(=O)N(CCO)Cc1ccccc1,26µM,.,.,.,.,/
CCn1c2c(c(=O)n3ncc(C(=O)Nc4ccc(C(=O)OC)cc4)c13)CN(Cc1ccc(OC)cc1)CC2,/,.,/,/,/,/
O=C(Nc1ccc2c(c1)CCCN2C(=O)c1cccs1)c1ccccc1Cl,/,.,/,/,/,/
Cc1ccc2[nH]c(C(=O)O)c(NC(=O)CN3CCN(c4cccc(C)c4C)CC3)c2c1,.,.,.,.,.,.
O=C(NCCc1cccs1)c1ccc(Cn2c(SCc3cccc(F)c3)nc3cccnc32)cc1,/,.,/,/,/,/
c1ccc(-c2nn(-c3ccccc3)[n+](-c3ccccc3)n2)cc1,/,.,.,.,/,/
Cc1ccc(CNC(=O)Nc2cccs2)cc1,?,.,?,?,.,25µM
CC(C)Cn1nc(C(=O)Nc2cccc(S(=O)(=O)N3CCCC3)c2)c2ccccc2c1=O,21µM,.,.,.,.,/
COc1ccc(Cl)cc1NC(=O)CN(C)CC(=O)Nc1c(C)n(C)n(-c2ccccc2)c1=O,18.3µM,.,.,.,.,/
